Results as given in PubChem BioAssay (NCATS).
“And” between values parts separate entries of the source, which are not always exact repeats. Equal entries are not always repeated. Results filed as inconclusive are left out. Unmarked numbers belong to inactive results. The source made the active and inactive calls. Calls come from the whole dose curve; as a rule, active = well fitted inhibition curve with a large enough effect; inconclusive = small, poorly fitted or top-dose-only effect; inactive = flat fitted curve, though single readings scatter.

The compounds below were run on PC49 (assay: qHTS profiling for inhibitors of Plasmodium falciparum proliferation (AID 504749)). Settings: P. falciparum in erythrocytes, SYBR Green DNA, 72 h; series mostly up to 28.7 µM.
How it was run: (§1)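 Fluorescence of SYBR Green-bound parasite DNA, read at 485/535 nm, served as the growth measure. Infected erythrocytes were cultured with compound 72 h; artemisinin (0.29 uM) and DMSO wells defined the normalization range.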
Note: nearly all actives have a fitted effect of over 60% in size.
Potency is the fitted concentration of half-maximal effect.

Row | SMILES | Potency
1 | CC(=O)[O][Hg][c]1ccccc1 | 2 µM (active)
2 | CC(=O)OCC1=C(C(=O)O)N2C(=O)[C@@H](N)[C@@H]2SC1 | inactive
3 | CCCCCCCCCC(CC)c1ccc(S(=O)(=O)O)cc1 (stereo unspecified) | inactive

What follows are compounds tested on W2 in the same assay as above. Settings: P. falciparum in erythrocytes, SYBR Green DNA, 72 h; series mostly up to 28.7 µM.
How it was run: as §1

Row | SMILES | Potency
4 | CC(=O)[O][Hg][c]1ccccc1 | 4.78 µM (active)
5 | CC(=O)OCC1=C(C(=O)O)N2C(=O)[C@@H](N)[C@@H]2SC1 | inactive
6 | CCCCCCCCCC(CC)c1ccc(S(=O)(=O)O)cc1 (stereo unspecified) | inactive

What follows are compounds tested on CRL-7250 (assay: Cytotoxic Profiling of Annotated Libraries Using Quantitative High-Throughput Screening (AID 1296008; for max response: % is set by controls: 0 for no effect and ±100 for the full control effect)). Settings: Five cell lines viability, CellTiter-Glo ATP luminescence, 48-72 h; max response: active compounds read low.
How it was run: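 Compounds were pin-transferred onto cells and incubated 48 or 72 hr at 37 degree Celsius, 95% humidity. CellTiter-Glo was added, plates sat 10 min at room temperature, then ATP-coupled luminescence was imaged as the viability read-out.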

Row | SMILES | Potency | max response | outcome
7 | COc1ccc2c(c[n+](C)c3c4cc5c(cc4ccc23)OCO5)c1OC | 16.6 µM (active) | – | –
8 | CCCCOC(=O)c1ccccc1C(=O)OCc1ccccc1 | – | -23.3% | –
9 | COCC1(CO)C(=O)C2CCN1CC2 (stereo unspecified) | – | -4.01% | –
10 | O=S(=O)(O)C(F)(F)C(F)(F)C(F)(F)C(F)(F)C(F)(F)C(F)(F)C(F)(F)C(F)(F)F | – | -8.73% | –
11 | Cc1c(C(=O)Nc2cccc(C(F)(F)F)c2)cc(-c2ccccc2)n1CCCN1CCOCC1 | – | -26% and -3.59% | –
12 | Nc1ccc(Cl)cc1N | – | -5.38% | –
13 | CC(C)(C)NC[C@H](O)c1ccc(O)cc1Cl | – | -2.25% | –
14 | S=C(SSC(=S)N1CCCCC1)N1CCCCC1 | – | -1.9% | –
15 | CC1(C)CC/C(=C/c2ccc(Cl)cc2)C1(O)Cn1cncn1 (stereo unspecified) | – | -5.73% | –
16 | CCCN1CCO[C@@H]2c3cc(O)ccc3OC[C@@H]21 | – | -5.49% | –
17 | CC(O)=C(C#N)C(=O)Nc1cc(Br)ccc1Br | – | 1.28% | –
18 | C[C@](O)(COc1ccc(C#N)cc1)C(=O)Nc1ccc(C#N)c(C(F)(F)F)c1 | – | -6.61% | –
19 | COCCOCCO | – | -4.64% | –
20 | CS(=O)(=O)c1ccc(C(=O)C2C(=O)CCCC2=O)c([N+](=O)[O-])c1 | – | -5.31% | –
21 | CCN(CC)C(=O)c1ccc(C2=CC3(CCNCC3)Oc3cccc(O)c32)cc1 | – | 3.09% and -1.02% | –
22 | C[C@H]1CCCC=CC2C[C@H](O)C[C@@H]2[C@H](O)C=CC(=O)O1 (stereo partly specified) | – | -95.9% | –
23 | C/C=C(/C)C(=O)O[C@H]1C(C)=C2[C@H]([C@@H]1OC(=O)CCCCCCC)[C@@](C)(OC(C)=O)C[C@H](OC(=O)CCC)[C@@]1(O)[C@H]2OC(=O)[C@@]1(C)O | 0.0411 µM (active) | – | –
24 | C[C@@H]1CC[C@@]2(OC1)O[C@H]1C[C@H]3[C@@H]4CC=C5C[C@@H](O[C@@H]6O[C@H](CO)[C@@H](O[C@@H]7O[C@@H](C)[C@H](O)[C@@H](O)[C@@H]7O)[C@H](O)[C@@H]6O[C@@H]6O[C@@H](C)[C@H](O)[C@@H](O)[C@@H]6O)CC[C@]5(C)[C@@H]4CC[C@]3(C)[C@@H]1[C@H]2C | 9.35 µM (active) | – | –

Row | SMILES | Potency | max response | outcome
25 | CC(=O)[O][Hg][c]1ccccc1 | 4.22 µM (active) | – | –
26 | CCOP(=O)(NC(C)C)Oc1ccc(SC)c(C)c1 (stereo unspecified) | – | -0.0778% | –
27 | CC[C@H]1C=CC=CC[C@@H](C)[C@H](O)[C@@](C)(O)C(=O)[C@@H](C)[C@H](O)[C@@H](C)C(=O)[C@@H](C)[C@H](O)[C@@H](C)C=CC(=O)O[C@@H]2[C@@H](C)[C@H](CC1)O[C@]1(CC[C@H](C)[C@H](C[C@@H](C)O)O1)[C@H]2C | 18.7 µM (active) | – | –
28 | COc1ccc2c(c1)CN(C)CC2c1ccc(Cl)c(Cl)c1 (stereo unspecified) | – | – | inactive
29 | COc1ccc(CC2NCCc3cc(OC)c(OC)cc32)cc1OC (stereo unspecified) | – | -3.56% | –
30 | CN1CCN(c2ccc([N+](=O)[O-])c3no[n+]([O-])c23)CC1 | – | 3.76% and -14.8% | –
31 | CN[C@@H]1Cc2cccc3[nH]c(=O)n(c23)C1 | – | -16.3% | –
32 | CC(=O)OCC1=C(C(=O)O)N2C(=O)[C@@H](N)[C@@H]2SC1 | – | – | inactive
33 | COc1ccc(N(C(=O)Oc2c(C)cccc2C)c2ccnc(Nc3ccc(N4CCN(C)CC4)cc3)n2)c(OC)c1 | – | -8.13% and -61.8% | –
34 | C=C1C[C@H]2[C@H]3CCC(=O)[C@@]3(C)CC[C@@H]2[C@@]2(C)C=CC(=O)C=C12 | – | -22.6% | –
35 | CC(C)(C)C(O)C(Oc1ccc(Cl)cc1)n1cncn1 (stereo unspecified) | – | – | inactive
36 | O=S(=O)(CC1CS1)c1ccc(Oc2ccccc2)cc1 (stereo unspecified) | – | -6.75% | –
37 | COc1ccc(C(=O)c2c(C)n(CCN3CCOCC3)c3cc(I)ccc23)cc1 | – | 4.04% | –
38 | CC(C)(O)C=CC(=O)[C@](C)(O)[C@H]1[C@H](O)C[C@]2(C)[C@@H]3CC=C4[C@@H](C=C(O)C(=O)C4(C)C)[C@]3(C)C(=O)C[C@@]12C | 0.418 µM (active) | – | –
39 | CC=C(C)C(=O)O[C@H]1C(C)=C2[C@@H]3OC(=O)[C@@](C)(O)[C@@]3(O)[C@@H](OC(=O)CCC)C[C@](C)(OC(C)=O)[C@@H]2[C@@H]1OC(=O)CCCCCCC | 0.148 µM (active) | – | –
40 | CCCCCCCCCC(CC)c1ccc(S(=O)(=O)O)cc1 (stereo unspecified) | – | -1.12% | –
41 | O=C(Nc1ccncc1)C(=O)c1cn(Cc2ccc(Cl)cc2)c2ccccc12 | 0.296 µM (active) | – | –
